# Experiments:
# Assay in all cases: DAPPL (digital affinity profiling via proximity ligation, sequencing); 10 mM Tris-HCl pH 7.5, 50 mM NaCl, 1 mM DTT, 4% glycerol, room temperature, 30 min; GST-TFs on glutathione beads, 16-mer random dsDNA library, 0.1% formaldehyde crosslink after washing; high values mean tight binding
# Details in all cases: protein: recombinant; tags: N-terminal GST; dsDNA, one strand shown
# FLI1 = target: T1, FLI1 (Homo sapiens, UniProt Q01543 1-452)
# T1 sequence: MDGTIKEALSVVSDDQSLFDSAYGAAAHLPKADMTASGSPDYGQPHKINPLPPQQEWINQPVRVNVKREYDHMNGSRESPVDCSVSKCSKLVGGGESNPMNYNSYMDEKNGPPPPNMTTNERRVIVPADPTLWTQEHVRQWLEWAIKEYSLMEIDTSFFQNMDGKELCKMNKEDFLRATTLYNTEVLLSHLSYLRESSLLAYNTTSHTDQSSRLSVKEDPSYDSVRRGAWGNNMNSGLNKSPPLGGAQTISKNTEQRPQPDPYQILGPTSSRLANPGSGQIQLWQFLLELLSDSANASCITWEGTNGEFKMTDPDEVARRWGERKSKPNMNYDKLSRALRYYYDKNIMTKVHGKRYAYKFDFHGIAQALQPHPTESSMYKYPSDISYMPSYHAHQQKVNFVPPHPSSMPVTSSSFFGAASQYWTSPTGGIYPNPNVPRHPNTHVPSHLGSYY
# Outline: (§1)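 The binding signal reported is, for every hexamer, its read frequency for a factor over its read frequency for the tag-only sample. Reads came from pools of yeast-expressed, GST-fused human transcription factors on glutathione beads, barcoded with DNA and mixed with that sample, which were incubated with 200 nmole of a random double-stranded 16-mer DNA library in Tris/NaCl/DTT/glycerol buffer at room temperature for 30 min. After washing, the pools were crosslinked with 0.1% formaldehyde, proximity-ligated with BsaI/T4 ligase for 1 h at 37 °C, PCR-amplified and sequenced on an Illumina NextSeq500.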
# ELK1 = target: T2, ELK1 (Homo sapiens, UniProt P19419 1-428)
# T2 sequence: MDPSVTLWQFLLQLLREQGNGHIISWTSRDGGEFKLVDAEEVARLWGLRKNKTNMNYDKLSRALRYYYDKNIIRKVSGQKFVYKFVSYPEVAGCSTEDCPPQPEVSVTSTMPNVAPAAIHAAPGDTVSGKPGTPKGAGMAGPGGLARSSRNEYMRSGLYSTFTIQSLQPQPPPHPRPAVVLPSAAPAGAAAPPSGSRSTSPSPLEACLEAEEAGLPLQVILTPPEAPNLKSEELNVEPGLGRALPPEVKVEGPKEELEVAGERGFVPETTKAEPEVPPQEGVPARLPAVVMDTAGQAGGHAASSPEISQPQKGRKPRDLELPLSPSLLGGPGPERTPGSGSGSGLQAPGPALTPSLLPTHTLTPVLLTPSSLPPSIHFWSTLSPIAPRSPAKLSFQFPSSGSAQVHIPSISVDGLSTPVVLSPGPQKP
# Outline: as §1
# GABPA = target: T3, GABPA (Homo sapiens, UniProt Q06546 1-454)
# T3 sequence: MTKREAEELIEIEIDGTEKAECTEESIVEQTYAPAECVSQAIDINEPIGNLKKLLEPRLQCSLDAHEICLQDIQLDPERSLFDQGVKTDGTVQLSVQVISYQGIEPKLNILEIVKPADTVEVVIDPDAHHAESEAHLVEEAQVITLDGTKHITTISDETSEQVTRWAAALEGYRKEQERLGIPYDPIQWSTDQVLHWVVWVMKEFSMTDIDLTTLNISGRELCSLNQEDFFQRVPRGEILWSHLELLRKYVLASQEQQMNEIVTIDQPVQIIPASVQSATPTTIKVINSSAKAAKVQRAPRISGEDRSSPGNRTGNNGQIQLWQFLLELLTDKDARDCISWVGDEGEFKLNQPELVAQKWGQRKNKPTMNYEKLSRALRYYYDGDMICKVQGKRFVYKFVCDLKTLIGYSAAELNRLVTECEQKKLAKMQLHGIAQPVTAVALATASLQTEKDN
# Outline: as §1
# ERG = target: T4, ERG (Homo sapiens, UniProt P11308 1-479)
# T4 sequence: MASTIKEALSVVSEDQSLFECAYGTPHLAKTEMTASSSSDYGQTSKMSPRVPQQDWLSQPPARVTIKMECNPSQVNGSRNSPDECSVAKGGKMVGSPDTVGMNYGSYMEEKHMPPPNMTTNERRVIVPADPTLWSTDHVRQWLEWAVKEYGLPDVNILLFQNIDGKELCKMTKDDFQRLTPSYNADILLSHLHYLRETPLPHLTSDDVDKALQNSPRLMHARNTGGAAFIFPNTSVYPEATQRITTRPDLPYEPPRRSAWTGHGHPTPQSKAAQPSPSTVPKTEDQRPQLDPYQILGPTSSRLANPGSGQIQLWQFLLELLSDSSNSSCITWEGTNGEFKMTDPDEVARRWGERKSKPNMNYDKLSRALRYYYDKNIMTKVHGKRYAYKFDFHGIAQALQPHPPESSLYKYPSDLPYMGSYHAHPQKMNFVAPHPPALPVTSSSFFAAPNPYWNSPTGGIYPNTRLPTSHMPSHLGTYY
# Outline: as §1
# ELF1 = ELF1 (Homo sapiens, UniProt P32519 1-619)
# Sequence of ELF1 (P32519 whole entry): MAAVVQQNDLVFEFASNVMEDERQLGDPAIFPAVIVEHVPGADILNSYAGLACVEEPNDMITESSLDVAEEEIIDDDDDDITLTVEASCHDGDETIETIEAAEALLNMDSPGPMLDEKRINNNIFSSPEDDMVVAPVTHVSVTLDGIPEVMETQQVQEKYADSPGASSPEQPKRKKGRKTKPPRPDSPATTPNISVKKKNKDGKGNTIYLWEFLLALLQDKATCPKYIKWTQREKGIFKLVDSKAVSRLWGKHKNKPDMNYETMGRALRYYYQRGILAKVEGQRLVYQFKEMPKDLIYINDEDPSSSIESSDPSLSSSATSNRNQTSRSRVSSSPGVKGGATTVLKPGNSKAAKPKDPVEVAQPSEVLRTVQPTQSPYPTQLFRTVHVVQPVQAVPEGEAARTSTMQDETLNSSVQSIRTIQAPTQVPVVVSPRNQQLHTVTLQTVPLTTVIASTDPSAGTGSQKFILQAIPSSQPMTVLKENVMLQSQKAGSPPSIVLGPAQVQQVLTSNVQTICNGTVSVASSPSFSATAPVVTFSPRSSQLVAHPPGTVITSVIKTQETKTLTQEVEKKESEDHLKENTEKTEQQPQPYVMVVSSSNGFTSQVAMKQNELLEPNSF
# Outline: as §1
# EHF = target: T5, EHF (Homo sapiens, UniProt Q9NZC4 1-300)
# T5 sequence: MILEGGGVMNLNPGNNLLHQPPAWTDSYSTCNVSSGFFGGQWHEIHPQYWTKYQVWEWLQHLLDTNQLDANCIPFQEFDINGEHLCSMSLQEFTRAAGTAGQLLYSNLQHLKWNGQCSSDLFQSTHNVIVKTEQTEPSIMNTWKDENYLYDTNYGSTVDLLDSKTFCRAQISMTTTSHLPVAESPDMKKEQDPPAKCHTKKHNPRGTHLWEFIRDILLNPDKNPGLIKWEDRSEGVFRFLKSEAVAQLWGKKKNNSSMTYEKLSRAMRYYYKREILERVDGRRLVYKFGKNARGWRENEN
# Outline: as §1
# SPI1 = SPI1 (Homo sapiens, UniProt P17947 1-270)
# Outline: as §1
# SPIB = SPIB (Homo sapiens, UniProt Q01892 1-262)
# Sequence of SPIB (Q01892 whole entry): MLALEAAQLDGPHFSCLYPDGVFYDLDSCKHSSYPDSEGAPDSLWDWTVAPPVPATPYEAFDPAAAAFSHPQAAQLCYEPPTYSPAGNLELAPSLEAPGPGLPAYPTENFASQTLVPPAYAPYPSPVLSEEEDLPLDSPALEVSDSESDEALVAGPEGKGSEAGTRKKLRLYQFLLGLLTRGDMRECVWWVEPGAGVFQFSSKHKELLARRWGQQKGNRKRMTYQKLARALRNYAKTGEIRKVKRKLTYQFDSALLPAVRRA
# Outline: as §1
# ELK3 = target: T6, ELK3 (Homo sapiens, UniProt P41970 1-407)
# T6 sequence: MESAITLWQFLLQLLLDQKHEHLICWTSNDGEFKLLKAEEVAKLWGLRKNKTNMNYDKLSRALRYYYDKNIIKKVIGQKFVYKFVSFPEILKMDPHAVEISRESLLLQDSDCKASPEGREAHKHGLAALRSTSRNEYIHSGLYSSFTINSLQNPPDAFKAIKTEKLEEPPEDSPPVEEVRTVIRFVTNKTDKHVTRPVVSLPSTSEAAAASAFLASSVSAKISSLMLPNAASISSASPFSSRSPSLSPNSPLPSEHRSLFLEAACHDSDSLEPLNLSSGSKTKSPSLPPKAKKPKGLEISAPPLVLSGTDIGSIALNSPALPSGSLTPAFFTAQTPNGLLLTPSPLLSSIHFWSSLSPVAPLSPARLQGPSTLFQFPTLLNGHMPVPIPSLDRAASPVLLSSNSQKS
# Outline: as §1
Sequence,binding signal (FLI1),binding signal (ELK1),binding signal (GABPA),binding signal (ERG),binding signal (ELF1),binding signal (EHF),binding signal (SPI1),binding signal (SPIB),binding signal (ELK3)
AAACAC,"1.25 fold enrichment (6-mer frequency, TF over GST control)","1.33 fold enrichment (6-mer frequency, TF over GST control)","1.24 fold enrichment (6-mer frequency, TF over GST control)","1.33 fold enrichment (6-mer frequency, TF over GST control)","1.31 fold enrichment (6-mer frequency, TF over GST control)","1.35 fold enrichment (6-mer frequency, TF over GST control)","1.3 fold enrichment (6-mer frequency, TF over GST control)","1.27 fold enrichment (6-mer frequency, TF over GST control)","1.24 fold enrichment (6-mer frequency, TF over GST control)"
ATATCT,"1.25 fold enrichment (6-mer frequency, TF over GST control)","1.19 fold enrichment (6-mer frequency, TF over GST control)","1.26 fold enrichment (6-mer frequency, TF over GST control)","1.21 fold enrichment (6-mer frequency, TF over GST control)","1.21 fold enrichment (6-mer frequency, TF over GST control)","1.17 fold enrichment (6-mer frequency, TF over GST control)","1.16 fold enrichment (6-mer frequency, TF over GST control)","1.21 fold enrichment (6-mer frequency, TF over GST control)","1.15 fold enrichment (6-mer frequency, TF over GST control)"
CTGCTG,"1.15 fold enrichment (6-mer frequency, TF over GST control)","1.26 fold enrichment (6-mer frequency, TF over GST control)","1.27 fold enrichment (6-mer frequency, TF over GST control)","1.11 fold enrichment (6-mer frequency, TF over GST control)","1.4 fold enrichment (6-mer frequency, TF over GST control)","1.39 fold enrichment (6-mer frequency, TF over GST control)","1.24 fold enrichment (6-mer frequency, TF over GST control)","1.04 fold enrichment (6-mer frequency, TF over GST control)","1.3 fold enrichment (6-mer frequency, TF over GST control)"
TTTTGT,"1.35 fold enrichment (6-mer frequency, TF over GST control)","1.18 fold enrichment (6-mer frequency, TF over GST control)","1.36 fold enrichment (6-mer frequency, TF over GST control)","1.39 fold enrichment (6-mer frequency, TF over GST control)","1.33 fold enrichment (6-mer frequency, TF over GST control)","1.33 fold enrichment (6-mer frequency, TF over GST control)","1.43 fold enrichment (6-mer frequency, TF over GST control)","1.37 fold enrichment (6-mer frequency, TF over GST control)","1.27 fold enrichment (6-mer frequency, TF over GST control)"
ATTGAT,"1.28 fold enrichment (6-mer frequency, TF over GST control)","1.35 fold enrichment (6-mer frequency, TF over GST control)","1.39 fold enrichment (6-mer frequency, TF over GST control)","1.33 fold enrichment (6-mer frequency, TF over GST control)","1.31 fold enrichment (6-mer frequency, TF over GST control)","1.17 fold enrichment (6-mer frequency, TF over GST control)","1.24 fold enrichment (6-mer frequency, TF over GST control)","1.16 fold enrichment (6-mer frequency, TF over GST control)","1.33 fold enrichment (6-mer frequency, TF over GST control)"
CTCAAG,"1.29 fold enrichment (6-mer frequency, TF over GST control)","1.17 fold enrichment (6-mer frequency, TF over GST control)","1.14 fold enrichment (6-mer frequency, TF over GST control)","1.18 fold enrichment (6-mer frequency, TF over GST control)","1.18 fold enrichment (6-mer frequency, TF over GST control)","1.21 fold enrichment (6-mer frequency, TF over GST control)","1.22 fold enrichment (6-mer frequency, TF over GST control)","1.2 fold enrichment (6-mer frequency, TF over GST control)","1.32 fold enrichment (6-mer frequency, TF over GST control)"
CTCCAC,"1.56 fold enrichment (6-mer frequency, TF over GST control)","1.41 fold enrichment (6-mer frequency, TF over GST control)","1.46 fold enrichment (6-mer frequency, TF over GST control)","1.37 fold enrichment (6-mer frequency, TF over GST control)","1.38 fold enrichment (6-mer frequency, TF over GST control)","1.32 fold enrichment (6-mer frequency, TF over GST control)","1.55 fold enrichment (6-mer frequency, TF over GST control)","1.32 fold enrichment (6-mer frequency, TF over GST control)","1.54 fold enrichment (6-mer frequency, TF over GST control)"
